About 680 (34%) of roughly 2,000 compounds were called active. Rule as the data show it: active = inhibition mostly above about 28% (no sharp cut-off); inactive = mostly below about 22%. These entries were drawn from the full list.
Assay: lowers stimulated NF-kB luciferase signal in 697 cells – cell-based, luminescence, single concentration, B-cell NF-kB inhibitor project, confirmation (AID 449746)
Conditions: 697 B-cell NF-kB luciferase, PMA/ionomycin, 16 h; at 4 µM; hits give high values
In the case of `COc1ccc(C(=O)NC2CCCc3c2cnn3-c2cccc(C)c2C)c(OC)n1` (configuration not stated), the inhibition is reported as -397% (inactive). With `Cc1cc(N=Nc2ccc3ccccc3c2)ccc1O` the inhibition was -266% (inactive). In the case of `Clc1ccc(Nc2ccc3ccccc3n2)cc1`, the inhibition is reported as -340% (inactive). In the case of `COc1ccc(-n2nnnc2-c2nc3ccccc3s2)cc1`, the inhibition is reported as -323% (inactive). In the case of `O=C(CN1C(=O)c2ccccc2S1(=O)=O)N1CCc2ccccc21`, the inhibition is reported as 32.4% (active). In the case of `Cc1cccc(-n2c(C)cc(/C=N\NC(=O)c3cccs3)c2C)c1`, the inhibition is reported as -11.6% (inactive). With `Cc1cc2nc(-c3ccc(NC(=O)c4cccnc4)cc3)oc2cc1C` the inhibition was -187% (inactive). In the case of `O=c1[nH]c(-c2ccccc2)c(-c2ccccc2)[nH]1`, the inhibition is reported as 25.8% (inactive). In the case of `Cc1ccc(O)c(NC(=O)COc2cc(C)ccc2C)c1`, the inhibition is reported as 28.7% (active). For `Cc1ccc(-n2cc3ccc([N+](=O)[O-])cc3n2)cc1`, the inhibition was -341% (inactive). In the case of `CC(C)C[C@@H](N)c1nnc(SCC(=O)c2ccc(Cl)cc2)o1`, the inhibition is reported as 56.2% (active). In the case of `COc1ccc(-c2nc(-c3ccccc3)no2)c(OC)c1`, the inhibition is reported as -330% (inactive). For `CCOC(=O)c1c(-c2ccc(C)cc2C)csc1NC(=O)CSc1nnnn1C`, the inhibition was -192% (inactive). With `O=C(/C=C/c1ccc(OCc2c(F)cccc2Cl)cc1)N1CCOCC1` the inhibition was -278% (inactive). With `COc1ccc(CNC(=O)CNC(=O)c2sc3ccccc3c2Cl)cc1OC` the inhibition was 3.3% (inactive). In the case of `COc1ccc(C(=O)n2nc(-c3ccc(Cl)cc3)nc2N)cc1OC`, the inhibition is reported as 46.5% (active). With `O=C(O)CCn1c(O)c(C=C2N=c3ccccc3=N2)sc1=S` the inhibition was 58.5% (active). With `C[C@@H]1C[C@@H]2O[C@H]2/C=C\C=C\C(=O)Cc2c(Cl)c(O)cc(O)c2C(=O)O1` the inhibition was 79.9% (active). For `Fc1ccccc1/C=N/Nc1cc(N2CCCCC2)ncn1`, the inhibition was -264% (inactive). In the case of `O=C(NCCCN1CCOCC1)c1cc(-c2ccc(Cl)cc2)on1`, the inhibition is reported as 17.5% (inactive). With `Cn1c(-c2ccc(F)cc2)cc2onc(-c3ccccc3Cl)c2c1=O` the inhibition was -244% (inactive). In the case of `COc1ccccc1OCc1nc2ccccc2s1`, the inhibition is reported as -319% (inactive). In the case of `COc1ccc(/C=N/Nc2ccccc2C(=O)O)cc1`, the inhibition is reported as -12.1% (inactive). With `CCOc1ccc(C(c2c(C)[nH][nH]c2=O)c2c(C)[nH][nH]c2=O)cc1OCC` the inhibition was 18.2% (inactive). With `Cn1c(-c2ccc(C(F)(F)F)cc2)cc2onc(-c3ccccc3)c2c1=O` the inhibition was -301% (inactive).

Reference: PubChem BioAssay AID449746 (Sanford-Burnham Center for Chemical Genomics, 2010)
